mHtt clearance – compounds clearing mutant huntingtin protein. HeLa Exon1htt(103Q)mCFP, aggregate imaging; zero = plate's median compound well. inhibition, % at 1.5 µM. 47,000 tested, 0.42% active. AID 853;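 active = inhibition of aggregate fluorescence above about 70%, also judged a hit by eye on the cell image, limit read from the data, passing the limit was not always enough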;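 also: cells exposed to compound for three days before fixation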
M1 agonist – M1 muscarinic receptor agonism; CHO-M1 cells, Fluo-4 calcium fluorescence, agonist mode; active compounds read high; B-score at 10 µM; 64,000 tested, 3% active; AID 626;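 active = fluorescence rise, raw or as B-score row- and column-corrected plate score, outside the 99.7% band of its plate's samples, either direction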
D1 allo mod – allosterically modulates the human D1 dopamine receptor; HEK293 D1, CRE-luciferase, dopamine EC30 potentiation; actives deviate in either direction; P21728; B-score at 10 µM; 58,000 tested, 5.9% active; AID 641;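 active = luminescence count or its row- and column-corrected plate score outside the 99.7% band of the plate's sample wells, on either side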
M1 antag – antagonists of rat M1 muscarinic receptor; 64,000 tested, 3.4% active; CHO-M1 cells, Fluo-4 calcium, ACh EC80 antagonist mode; active compounds read low; B-score at 10 µM; AID 628;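 active = calcium fluorescence response, raw or row-and-column corrected B-score, differing from the plate sample mean either way at a set confidence level, mostly lower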
Target sequence (P08482 whole entry, looked up): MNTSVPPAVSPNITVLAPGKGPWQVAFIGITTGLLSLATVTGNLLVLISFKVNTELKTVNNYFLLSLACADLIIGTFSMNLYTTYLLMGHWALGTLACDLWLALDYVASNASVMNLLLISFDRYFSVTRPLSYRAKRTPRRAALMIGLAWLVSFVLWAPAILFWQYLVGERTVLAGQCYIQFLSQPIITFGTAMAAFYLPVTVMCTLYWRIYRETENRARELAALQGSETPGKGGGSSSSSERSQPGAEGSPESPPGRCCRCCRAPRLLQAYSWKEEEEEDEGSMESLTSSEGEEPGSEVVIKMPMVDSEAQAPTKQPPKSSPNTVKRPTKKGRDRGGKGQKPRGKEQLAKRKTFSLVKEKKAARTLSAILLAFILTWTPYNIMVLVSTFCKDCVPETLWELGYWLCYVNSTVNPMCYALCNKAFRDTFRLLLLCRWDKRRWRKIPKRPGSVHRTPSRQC
D1 PAM confirm – D1 receptor (human) allosteric modulation, confirmed. luminescence at 10 µM. 2,200 tested, 88% active. HEK293 D1 CRE-luciferase, dopamine EC30 potentiation; active compounds read high. shares compounds with D1 allo mod;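 active = luminescence in either of two replicates above the same-plate mean plus 3 SD of the low-dose dopamine control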
D1 no dopamine – D1 (human) signaling in absence of dopamine | luminescence at 10 µM | HEK293 D1 CRE-luciferase, luminescence, no dopamine; active compounds read high | shares compounds with D1 allo mod | 1,900 tested, 0.8% active; in the data active = luminescence above about 3900
Isoprot counter – isoproterenol response counter-screen activity for D1 modulators; HEK293 D1 CRE-luciferase, isoproterenol EC30 counter-screen; active compounds read high; 2,200 tested, 63% active; shares compounds with D1 allo mod; luminescence at 10 µM;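 active = luminescence in either replicate above plate mean of wells with a partly effective reference agonist dose plus 3 SD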;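 also: isoproterenol raises cAMP through native beta-adrenoceptor Gs so signal bypasses D1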
Active calls of the source: *. In the library only some 9.1% were active in any assay of this set; here they are far more common.

How did CCOC(=O)CC(=O)Nc1ccc(C(=O)OCC)cc1 do in these assays?
mHtt clearance: -31; M1 agonist: 0.22; D1 allo mod: 4.5*; M1 antag: 0.38; D1 PAM confirm: 6944; D1 no dopamine: 1692; Isoprot counter: 2496

How did Cc1cc(C)n(-c2nncc(-c3ccccc3)n2)n1 do in these assays?
D1 allo mod: -0.018

Results for COc1ccc(-c2cc(C(F)(F)F)nc(SCC(=O)NCc3ccco3)n2)cc1OC ?
mHtt clearance: -60; M1 agonist: -0.67; D1 allo mod: 13*; M1 antag: 0.44; D1 PAM confirm: 18992*; D1 no dopamine: 1868; Isoprot counter: 5208*

What do the screens show for `CCOc1ccc(CNC(=O)CCn2c(=O)oc3ccccc32)cc1`?
mHtt clearance: -11; M1 agonist: 1.8; D1 allo mod: 5.4*; M1 antag: -0.48; D1 PAM confirm: 5860; D1 no dopamine: 1400; Isoprot counter: 2624

What do the screens show for `O=C(Nc1cccnc1)c1ccccc1Oc1ccccc1`?
mHtt clearance: 18; M1 agonist: -0.38; D1 allo mod: 6.3*; M1 antag: -0.43; D1 PAM confirm: 15336*; D1 no dopamine: 1584; Isoprot counter: 3360*

What do the screens show for `CC1CCN(Cc2nc3c(c(=O)n(C)c(=O)n3C)n2CCN2CCOCC2)CC1`?
M1 agonist: -0.66; D1 allo mod: -0.93; M1 antag: 0.68

How did CSc1nnc2n(-c3ccccc3)c(=O)c3c4c(sc3n12)CCC4 do in these assays?
M1 agonist: -0.5; D1 allo mod: 17*; M1 antag: -0.038; D1 PAM confirm: 18696*; D1 no dopamine: 1684; Isoprot counter: 5104*

What do the screens show for `CCCc1nc(N)c(C#N)c(N)c1C#N`?
M1 agonist: 0.16; D1 allo mod: 19*; M1 antag: 0.69; D1 PAM confirm: 17760*; D1 no dopamine: 1744; Isoprot counter: 3804*

What do the screens show for `CCOc1ccc(C2=Nn3c(nnc3-c3ccc(OC)cc3)SC2)cc1`?
mHtt clearance: inconclusive; M1 agonist: -0.12; D1 allo mod: 7.8*; M1 antag: 1.4; D1 PAM confirm: 11104*; D1 no dopamine: 1552; Isoprot counter: 4836*

Results for CCOC(=O)c1[nH]cnc1C(=O)Nc1cccc(N)n1 ?
M1 agonist: -0.63; M1 antag: -1.4

How did COc1cc(CNc2ccc(N3CCOCC3)c(C(=O)O)c2)ccc1OCC(N)=O do in these assays?
M1 agonist: 0.54; D1 allo mod: 0.79; M1 antag: 0.071

How did O=C(O)c1ccccc1S do in these assays?
M1 agonist: -0.61; D1 allo mod: 0.87; M1 antag: 0.4

What do the screens show for `O=C(Oc1cccc(Br)c1)c1cccnc1`?
mHtt clearance: 22; M1 agonist: 0.044; D1 allo mod: 0.53; M1 antag: -0.027

Results for Cc1ccc(CN(Cc2cc3cccc(C)c3[nH]c2=O)C(=O)N(C)C)cc1 ?
M1 agonist: 0.17; D1 allo mod: -0.35; M1 antag: 0.47

What do the screens show for `COc1ccc(N2CCN(Cc3nc(N)nc(N4CCCc5ccccc54)n3)CC2)cc1`?
mHtt clearance: -56; D1 allo mod: 5.7*; D1 PAM confirm: 13244*; D1 no dopamine: 1624; Isoprot counter: 3232*

Results for COC(=O)c1cc(OC)c(OC)cc1N=CC1=C(O)CC(C)(C)CC1=O ?
M1 agonist: 0.55; D1 allo mod: 4.1*; M1 antag: -0.021; D1 PAM confirm: 9648*; D1 no dopamine: 1564; Isoprot counter: 4512*

How did O=C(O)CCn1nnc(-c2cccs2)n1 do in these assays?
mHtt clearance: -72; M1 agonist: -0.32; D1 allo mod: 0.1; M1 antag: 0.11

Results for CCOC(=O)c1c(N)nn(C(C)=O)c1-c1ccccc1 ?
mHtt clearance: -5; M1 agonist: -0.1; D1 allo mod: 20*; M1 antag: -0.16; D1 PAM confirm: 19148*; D1 no dopamine: 1584; Isoprot counter: 4208*

Results for Nc1[nH]nc2nc(N3CCOCC3)nc(-c3ccccc3)c12 ?
M1 agonist: 0.53; D1 allo mod: 9.8*; M1 antag: 0.46; D1 PAM confirm: 13488*; Isoprot counter: 3584*

What do the screens show for `Cc1cccc(CSC2=NCCN2C(=O)c2ccco2)c1`?
mHtt clearance: -6; M1 agonist: 0.051; D1 allo mod: 3.8*; M1 antag: -1.1; D1 PAM confirm: 9944*; D1 no dopamine: 1728; Isoprot counter: 3308

How did O=C(NCc1ccco1)c1cccnc1-c1nc2ccccc2s1 do in these assays?
mHtt clearance: -57; M1 agonist: -0.29; D1 allo mod: 5.9*; M1 antag: -0.36; D1 PAM confirm: 11260*; D1 no dopamine: 1740; Isoprot counter: 3708*

Results for Cn1c(N2CCCC2)nc2c1c(=O)n(Cc1ccc(Cl)cc1)c(=O)n2C ?
M1 agonist: 1.1; D1 allo mod: 9*; M1 antag: 0.78; D1 PAM confirm: 17964*; D1 no dopamine: 1940; Isoprot counter: 5520*

What do the screens show for `CCCC(c1nnnn1C1CCCC1)N1CCN(C(=O)c2ccco2)CC1` (configuration not stated)?
M1 agonist: -0.16; D1 allo mod: 3.4*; M1 antag: -0.052; D1 PAM confirm: 5248; D1 no dopamine: 1512; Isoprot counter: 2408

How did COc1ccc(-c2nnc(SCC(=O)N3CCCc4ccccc43)o2)cc1OC do in these assays?
mHtt clearance: 31; M1 agonist: -0.28; D1 allo mod: 16*; M1 antag: 0.98; D1 PAM confirm: 19988*; D1 no dopamine: 1836; Isoprot counter: 3384*

How did CCn1cc(C(=O)OCC(=O)NCc2ccc3c(c2)OCO3)c(=O)c2ccc(C)nc21 do in these assays?
M1 agonist: 0.56; D1 allo mod: 2.7*; M1 antag: -1.3; D1 PAM confirm: 8368*; D1 no dopamine: 1576; Isoprot counter: 3148*

How did O=c1[nH]c2c(s1)C(c1ccccc1)C1C3CCC(C3)C1S2 (configuration not stated) do in these assays?
M1 agonist: 0.28; D1 allo mod: 17*; M1 antag: -0.085; D1 PAM confirm: 21364*; Isoprot counter: 4164*

Results for COc1ccccc1OCCC(=O)OCC(=O)Nc1ncc(Cl)cc1Cl ?
M1 agonist: -1.4; D1 allo mod: -0.46; M1 antag: -0.09

What do the screens show for `O=C(Nc1nc(-c2nc3ccccc3s2)cs1)c1ccco1`?
M1 agonist: 0.7; D1 allo mod: 0.11; M1 antag: 0.8

What do the screens show for `C=CCOc1nc(-c2ccncc2)nc2ccccc12`?
mHtt clearance: -46; M1 agonist: 0.38; D1 allo mod: 6.5*; M1 antag: 0.0024; D1 PAM confirm: 15684*; Isoprot counter: 3112*

Results for CN1C(=S)SC(C)(C)C1/[N+]([O-])=C/c1cccnc1 (configuration not stated) ?
M1 agonist: -0.47; D1 allo mod: 7.5*; M1 antag: 0.007; D1 PAM confirm: 5660; D1 no dopamine: 1560; Isoprot counter: 3856

Bioassay records as filed in PubChem.
